In the supplement of paper PMC10646978:
± gives the standard deviation.

What was measured:
Details in all cases: modulator concentration 10 µM
[1] = test system: RAW-Dual (murine macrophage reporter line); test: NF-kB reporter (SEAP) activity fold change vs agonist alone; higher = enhanced NF-kB activity
Procedure, shortened: (§1)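 In 384-well plates holding 50 000 RAW-Dual murine macrophage reporter cells per well, compound at 10 μM final was pre-incubated for 1 hour at 37 °C, after which a PRR agonist was added overnight. Supernatant SEAP read with QUANTI-Blue at 620 nm absorbance reported NF-κB, and Lucia luciferase read with QUANTI-Luc luminescence reported IRF. Fold change values come from dividing each reporter signal by the mean of agonist-only control wells on the same plate, averaged over replicate plates with propagated errors.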

[2] = test system: RAW-Dual (murine macrophage reporter line); test: IRF reporter (Lucia luciferase) activity fold change vs agonist alone; higher = enhanced IRF activity
Procedure, shortened: as §1

[3] = test system: RAW-Dual (murine macrophage reporter line); test: viability score (confluency relative to resting cells, overnight) (fraction); higher = more viable, active = viable (0.7 or more)
Procedure, shortened: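 In 384-well plates, RAW-Dual macrophages received compound at a final 10 μM overnight. Two confluency masks were then made with IncuCyte software from IncuCyte images of all imaged wells. The viability score is defined as confluency relative to resting cells. Passing the cutoff required both masks to lie above 70% of resting cells.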

[4] = agonist: CpG ODN 1826 0.5 ug/mL

| SMILES | NF-kB reporter [1, 4] | NF-kB reporter ([1]; agonist: LPS 0.1 ug/mL) | NF-kB reporter ([1]; agonist: MPLA […]) | IRF reporter ([2]; agonist: 3'3'-cGAMP 10 ug/mL) | IRF reporter ([2]; agonist: LPS 0.1 ug/mL) | IRF reporter ([2]; agonist: MPLA […]) | viability score [3] |
| --- | --- | --- | --- | --- | --- | --- | --- |
| Cc1cc(I)cc2c1NC(c1cccc([N+](=O)[O-])c1)C1CC=CC21 (configuration not stated) | 0.921 ± 0.079 | 0.795 ± 0.058 | 0.867 ± 0.089 | 0.497 ± 0.039 | 1.17 ± 0.23 | 1.13 ± 0.25 | 1.02 (active) |
| CS(=O)(=O)O.Cc1c(O)cccc1C(=O)N[C@@H](CSc1ccccc1)[C@H](O)CN1C[C@H]2CCCC[C@H]2C[C@H]1C(=O)NC(C)(C)C | 0.399 ± 0.017 | 0.968 ± 0.08 | 1.29 ± 0.07 | 1.09 ± 0.056 | 1.26 ± 0.29 | 1.32 ± 0.46 | 0.987 (active) |
| CC1(C)CC(=O)c2sc(NC(=O)c3ccccc3)nc2C1 | 1.05 ± 0.078 | 1.08 ± 0.12 | 1 ± 0.036 | 0.807 ± 0.048 | 1 ± 0.13 | 1.02 ± 0.12 | 1 (active) |
| Cc1cc(C)c(-c2csc(NC(=O)C=Cc3cccs3)n2)c(C)c1 | 0.618 ± 0.048 | 0.873 ± 0.091 | 1.44 ± 0.066 | 1.02 ± 0.071 | 1.12 ± 0.097 | 1.89 ± 0.17 | 0.8 (active) |
| COC1CCN(C2CN(C(=O)CCn3cnc4ccccc4c3=O)C2)CC1 | 1.05 ± 0.052 | 1.08 ± 0.092 | 0.882 ± 0.044 | 1.01 ± 0.052 | 1.27 ± 0.076 | 1.13 ± 0.24 | 0.994 (active) |
| COc1ccc(Cn2cc3c(-c4ccc(F)cc4)nnc-3c3cc(OC)c(OC)cc32)cc1 | 0.318 ± 0.026 | 1.17 ± 0.13 | 2.16 ± 0.1 | 1.79 ± 0.12 | 2.42 ± 0.18 | 3 ± 0.35 | 0.141 (inactive) |
| O=c1[nH]c(=O)n([C@H]2C[C@H](O)[C@@H](CO)O2)cc1F | 1.65 ± 0.14 | 1.02 ± 0.12 | 1.11 ± 0.028 | 0.75 ± 0.042 | 0.923 ± 0.083 | 0.863 ± 0.067 | 0.669 (inactive) |
| COc1cc(O)c2c(=O)cc(-c3ccc(O)cc3)oc2c1 | 1.15 ± 0.098 | 1.04 ± 0.076 | 1.01 ± 0.024 | 0.795 ± 0.11 | 0.959 ± 0.049 | 0.798 ± 0.099 | 0.997 (active) |
| CCCCc1nc(C)c(CC(=S)N(C)C)c(=O)n1Cc1ccc(-c2ccccc2-c2nnn[nH]2)cc1 | 0.589 ± 0.025 | 0.273 ± 0.022 | 1.36 ± 0.077 | 0.0858 ± 0.062 | 3.7 ± 0.2 | 8.26 ± 0.79 | 0.139 (inactive) |
| COc1ccc(-c2ccc(OCCNC(=O)Cc3ccc(Br)cc3)nn2)cc1 | 0.959 ± 0.049 | 1.08 ± 0.084 | 0.908 ± 0.055 | 1.02 ± 0.085 | 1.09 ± 0.2 | 1.07 ± 0.31 | 1 (active) |
| Cc1ccc2[nH]c3nc(C)cc(C)c3c(=O)c2c1 | 0.967 ± 0.16 | 1.08 ± 0.091 | 0.993 ± 0.12 | 1.01 ± 0.052 | 1.25 ± 0.25 | 1.31 ± 0.21 | 0.704 (active) |
| CCOC(=O)Nc1nc(C)c(C(C)=O)s1 | 0.763 ± 0.059 | 0.872 ± 0.046 | 1.12 ± 0.098 | 0.996 ± 0.058 | 1.35 ± 0.081 | 1.44 ± 0.14 | 1.02 (active) |
| N=C(N)Nc1nc(CSCCC(=N)NS(N)(=O)=O)cs1 | 1.09 ± 0.1 | 0.992 ± 0.059 | 1.06 ± 0.039 | 0.967 ± 0.064 | 0.898 ± 0.036 | 1.02 ± 0.088 | 0.995 (active) |
| CC(=O)Nc1ccc(NC(=S)NC(=O)C=Cc2ccc(Cl)cc2Cl)cc1 | 0.64 ± 0.05 | 0.741 ± 0.059 | 0.933 ± 0.095 | 0.428 ± 0.031 | 1.33 ± 0.12 | 1.3 ± 0.22 | 1 (active) |
| O=C(Nc1nc2cccc(-c3ccc(CN4CCS(=O)(=O)CC4)cc3)n2n1)C1CC1 | 0.0988 ± 0.0077 | 0.639 ± 0.07 | 0.873 ± 0.05 | 0.79 ± 0.047 | 0.851 ± 0.2 | 0.845 ± 0.25 | 0.834 (active) |
| C=C(Br)Cn1c(COc2ccccc2)nc2ccccc21 | 0.562 ± 0.098 | 1.06 ± 0.12 | 1.05 ± 0.084 | 1.12 ± 0.036 | 1.19 ± 0.28 | 1.19 ± 0.15 | 0.991 (active) |
| Nc1ncnc2c1ncn2[C@@H]1O[C@H](COP(=O)(O)O)[C@@H](O)[C@H]1O [Prestw-356] | 1.37 ± 0.16 | 1.09 ± 0.11 | 1.23 ± 0.12 | 1.32 ± 0.069 | 1.21 ± 0.16 | 1.36 ± 0.28 | 1.03 (active) |
| O=C1SC(=Cc2ccc([N+](=O)[O-])cc2)C(=O)N1Cc1ccccc1 | 0.98 ± 0.064 | 1.04 ± 0.069 | 0.951 ± 0.071 | 0.989 ± 0.042 | 1.5 ± 0.28 | 1.23 ± 0.12 | 1 (active) |
| O=C(NN=Cc1c(O)ccc2ccccc12)c1ccccc1Br | 1.43 ± 0.11 | 1.24 ± 0.091 | 1.14 ± 0.092 | 0.612 ± 0.1 | 1.05 ± 0.074 | 0.873 ± 0.057 | 0.989 (active) |
| O=C(Nc1nccs1)c1ccc2c(c1)C(=O)N(C1CCCCC1)C2=O | 1.09 ± 0.086 | 1.05 ± 0.096 | 0.878 ± 0.052 | 0.979 ± 0.032 | 1.57 ± 0.22 | 1.21 ± 0.21 | 1 (active) |
| Fc1ccc(Oc2nc(Nc3cccc(Cl)c3)nc(N3CCOCC3)n2)cc1 | 0.331 ± 0.028 | 1.33 ± 0.089 | 2.57 ± 0.15 | 0.757 ± 0.052 | 2.94 ± 0.22 | 2.19 ± 0.34 | 0.84 (active) |
| CN1CCC(=C2c3ccccc3C=Cc3ccccc32)CC1 [Prestw-103] | 0.516 ± 0.038 | 0.833 ± 0.056 | 1.01 ± 0.053 | 0.72 ± 0.067 | 0.905 ± 0.1 | 0.915 ± 0.12 | 0.293 (inactive) |
| Cc1nnc(C)n1N=Cc1ccc(C(F)(F)F)cc1 | 0.898 ± 0.058 | 0.789 ± 0.061 | 0.962 ± 0.038 | 0.957 ± 0.04 | 0.909 ± 0.063 | 0.886 ± 0.093 | 0.996 (active) |
| CS(=O)(=O)c1ccc(C2=C(c3ccccc3)C(=O)OC2)cc1 | 0.962 ± 0.09 | 1.04 ± 0.071 | 0.975 ± 0.042 | 1.05 ± 0.058 | 0.97 ± 0.074 | 0.946 ± 0.084 | 0.997 (active) |
| O=C(O)CCC(=O)Nc1ccc(Br)cn1 | 1.17 ± 0.098 | 1.02 ± 0.066 | 1.02 ± 0.04 | 1.02 ± 0.19 | 1.12 ± 0.14 | 0.938 ± 0.27 | 0.997 (active) |
| Cc1ccc(NC(=O)C(C#N)=Cc2ccc(-c3cccc([N+](=O)[O-])c3)o2)cc1 | 1.07 ± 0.084 | 1.06 ± 0.094 | 0.904 ± 0.054 | 1 ± 0.076 | 1.46 ± 0.1 | 1.18 ± 0.14 | 1.01 (active) |
